In the library only some 0.98% were active in any assay of this set; here they are far more common.
C-LANA FP: inhibitors of KSHV LANA C-terminal domain DNA binding. MBP-C-LANA/FAM-LBS DNA binding, fluorescence polarization. inhibition, % at 9 µM. hit rate 0.078% among 340,000. AID 504423;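 active = highest replicate inhibition at or above 60% at 9 µM, even if other replicates fall short; inactive = all replicates below 60% inhibition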;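 note: 0% = neutral control wells and 100% = 4 µM acridine orange control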
LANA-H2A inh: blocks KSHV LANA binding to histone H2A/H2B | cell-free LANA-H2A/H2B peptide, fluorescence polarization | hit rate 0.6% among 320,000 | Q9QR71 | inhibition, % (test concentration not listed); in the data active = inhibition mostly above about 10%, no sharp cut-off; inactive = mostly below about 6.7%
Target sequence (Q9QR71 whole entry, looked up): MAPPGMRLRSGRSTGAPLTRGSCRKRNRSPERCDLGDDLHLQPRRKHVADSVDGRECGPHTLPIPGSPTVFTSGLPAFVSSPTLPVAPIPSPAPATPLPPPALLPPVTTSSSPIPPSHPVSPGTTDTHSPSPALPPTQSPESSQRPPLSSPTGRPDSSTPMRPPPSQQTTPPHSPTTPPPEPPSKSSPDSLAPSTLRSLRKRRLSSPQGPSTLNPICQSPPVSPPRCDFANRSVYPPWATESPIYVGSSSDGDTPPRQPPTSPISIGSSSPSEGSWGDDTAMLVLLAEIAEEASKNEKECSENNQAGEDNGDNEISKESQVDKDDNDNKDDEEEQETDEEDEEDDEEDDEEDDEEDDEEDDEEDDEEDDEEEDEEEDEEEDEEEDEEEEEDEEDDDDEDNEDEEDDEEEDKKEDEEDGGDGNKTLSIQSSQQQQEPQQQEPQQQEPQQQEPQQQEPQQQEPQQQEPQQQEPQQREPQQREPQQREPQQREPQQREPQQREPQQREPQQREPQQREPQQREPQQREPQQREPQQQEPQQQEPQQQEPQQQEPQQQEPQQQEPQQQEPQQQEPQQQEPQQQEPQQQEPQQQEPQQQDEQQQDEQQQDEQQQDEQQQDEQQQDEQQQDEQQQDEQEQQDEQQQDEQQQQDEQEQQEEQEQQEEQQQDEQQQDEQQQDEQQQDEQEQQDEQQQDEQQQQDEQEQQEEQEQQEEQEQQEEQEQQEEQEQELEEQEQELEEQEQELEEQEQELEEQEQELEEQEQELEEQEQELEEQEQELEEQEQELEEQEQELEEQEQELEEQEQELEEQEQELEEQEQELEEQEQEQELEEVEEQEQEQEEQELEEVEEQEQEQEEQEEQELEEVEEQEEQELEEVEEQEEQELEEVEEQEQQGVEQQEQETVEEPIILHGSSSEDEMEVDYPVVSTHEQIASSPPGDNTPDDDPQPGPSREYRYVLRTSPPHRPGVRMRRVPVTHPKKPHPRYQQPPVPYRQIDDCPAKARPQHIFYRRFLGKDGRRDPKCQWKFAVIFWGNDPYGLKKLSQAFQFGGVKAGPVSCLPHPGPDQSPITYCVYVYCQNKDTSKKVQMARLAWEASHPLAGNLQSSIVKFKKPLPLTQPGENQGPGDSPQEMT
RTF Ca sens inh: cardiac RTF calcium desensitization | P19429+P45379 | IANBD-labeled cardiac RTF, Ca2+ fluorescence | inhibition, % at 7.15 µM | hit rate 0.12% among 340,000;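 active = inhibition above the mean inhibition of all tested compounds plus 3 SD, cut at about 17% in these data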;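 note: assay run at fixed EC70 calcium of 1.6 mM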
Keap1 Nrf2 FP: inhibitors of human Keap1-Nrf2 protein-protein interaction; Q14145; Keap1 Kelch-Nrf2 peptide fluorescence polarization, 1536-well; inhibition, % at 9.4 µM; hit rate 0.15% among 340,000; in the data active = inhibition above about 12%;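 note: human Keap1 Kelch domain with fluorescein labeled Nrf2 9mer peptide probe; 0% = neutral control wells and 100% = peptide positive control; higher means more block of Keap1 binding to Nrf2 peptide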
cardiac RTF act: cardiac RTF calcium sensitization | IANBD-labeled TnC RTF fluorescence at EC20 calcium; 0% EC20 calcium, 100% full calcium | activation, % at 7.2 µM | hit rate 0.24% among 340,000 | P19429+P45379;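 active = activation above the mean over all tested compounds plus 3 SD, cut at about 30% in these data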;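 note: rise in fluorescence read as greater calcium sensitivity of cardiac thin filaments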
* marks the source's active call; other numbers are inactive results; i = inactive; / = no result shown; + = active, no number; ! = repeats disagree.

SMILES	C-LANA FP	LANA-H2A inh	RTF Ca sens inh	Keap1 Nrf2 FP	cardiac RTF act
OC1(c2ccccc2)CCNC2CCCCC21 (configuration not stated)	4	1	5	3	-2
Cc1ccc(N)c(C)c1	1	37*	2	3	-4
CN1/C(=C\C=C2C(=O)NC(=S)NC2=O)C(C)(C)c2ccccc21	-1	/	i	-7	433*
Cc1ccc(-n2c(O)c(C=NCCCn3ccnc3)c(=O)[nH]c2=O)cc1	-1	13*	4	-3	0
Cc1c(C=O)c2ccccc2n1Cc1ccccc1	2	4	-3	3	-4
COC[C@]12CN(C)C3C4[C@H](OC)[C@H]1C3([C@@H](OC)C[C@H]2O)[C@@H]1C[C@@]2(O)[C@H](OC(=O)c3ccccc3)[C@@H]1[C@]4(OC(C)=O)[C@@H](O)[C@@H]2OC	/	6	/	/	/
COc1ccc(N2C(=O)/C(=C/c3ccc(C)o3)C(=O)NC2=S)c(OC)c1	-1	4	-6	-7	3
CCN(CC)S(=O)(=O)c1cccc(N=Nc2c(O)n(CC)c(=S)n(CC)c2=O)c1	-6	-4	-14	-6	0
Cc1ccccc1N1C(=O)NC(=O)/C(=C/c2ccc(N3CCOCC3)o2)C1=O	-40	-38	-61	-159	51*
Cc1cccc(-n2c(O)c(/C=C/C=Nc3ccccc3)c(=O)[nH]c2=O)c1	-18	-57	-100	-122	77*
O=C1NC(=O)N(C2CCCCC2)C(=O)C1C1c2ccccc2C(=O)N1Cc1ccccc1 (configuration not stated)	-1	-5	4	-7	0
C=C1[C@H]2CC[C@H]3[C@]4(C)C[C@H](O[C@@H]5OC(CO)[C@@H](OSOOO)[C@H](OS(=O)(=O)O)[C@H]5OC(=O)CC(C)C)C[C@@H](C(=O)O)[C@H]4CC[C@]3(C2)[C@H]1O (some centres not stated)	-2	2	0	-7	1
CCCCn1c(O)c(C(=O)/C=C/c2c[nH]c3ccccc23)c(=O)[nH]c1=O	0	2	-28	-8	67*
O=C1NC(=O)N(Cc2ccccc2)C(=O)/C1=C\c1ccco1	17	-3	-8	-8	11
CCC/C=N/O	-1	32*	-4	1	-4
Cc1cc(C(=O)OCC(=O)Nc2ccc(F)cc2F)c(C)n1C1CC1	-2	146*	-14	0	0
Cc1cc(OCCCC(=O)NCc2cccs2)ccc1Cl	1	23*	1	-3	-3
O=C(Nc1cccc2ccccc12)c1nn(C23CC4CC(CC(C4)C2)C3)cc1Br	0	-4	-9	-3	-4
CCCCCCn1c(=O)c(C(=O)Nc2nc(CC(=O)OCC)cs2)c(O)c2ccccc21	1	7	-3	3	0
CCc1ccccc1N1C(=O)/C(=C/c2ccc(N3CCN(C)CC3)o2)C(=O)NC1=S	-21	-51	-41	-99	65*
Cc1cc(OCC(=O)NCc2ccncc2)c2c3c(c(=O)oc2c1)CCC3	0	16*	-5	4	-2
CCOP(=S)(OCC)Oc1nc(Cl)c(Cl)cc1Cl	0	+	-2	-4	-5
O=[N+]([O-])c1ccc(N2CCCCCC2)c2nonc12	49	-16	-456	-42	316*
CCNc1cc(N2CCNCC2)ccc1[N+](=O)[O-]	/	3	/	/	/
Cc1ccccc1N1C(=O)/C(=C/c2ccco2)C(=O)NC1=S	/	26*	/	/	/
SMILES	C-LANA FP	LANA-H2A inh	RTF Ca sens inh	Keap1 Nrf2 FP	cardiac RTF act
Cc1cccc(-n2c(O)c(/C=C3/C(c4ccccc4)=Nc4ccccc43)c(=O)[nH]c2=O)c1	1	86*	-14	-4	-1
C[N+]1(C)[C@@H]2CC[C@H]1CC(OC(=O)C(CO)c1ccccc1)C2 (some centres not stated)	-3	37*!	-10	-6	-1
O=c1ccc2c(O)c3ccoc3cc2o1	1	/	-9	1	2
O=[N+]([O-])c1ccc(N2CCCCC2)c2ncccc12	0	1	1	-2	0
O=C1NC(=O)N(c2ccccc2F)C(=O)/C1=C/c1cn(CC(=O)N2CCOCC2)c2ccccc12	/	2	/	/	/
CC(=O)N(C)CC#CCN1CCC(O)CC1	2	0	5	-2	-2
COc1ccc(-n2c(C)cc(C(=O)C[N+]34CCN(CC3)CC4)c2C)cc1	-1	-1	-4	-3	1
C=CC(=O)NCNC(=O)C=C	1	10*	0	-5	-1
O=[N+]([O-])c1ccc(Cl)c(Cl)c1Cl	-1	24*	-11	1	-1
